The test system of assay [1] is Tyrosine-protein kinase ABL1 (Homo sapiens), P00519 [T315I]. The following applies: at 1 µM.
Assay [2] relates to Tyrosine-protein kinase ABL1 (Homo sapiens), P00519 [Y253F]. The conditions noted are these: at 0.1 µM.
The test system is the same in assay [3]. The conditions noted are these: at 1 µM.
Assay [4] concerns the target Tyrosine-protein kinase ABL1 (Homo sapiens) (UniProt P00519). The following applies: at 0.1 µM.
The target is the same in assay [5]. The conditions noted are these: at 1 µM.
Assay [6] addresses ALK tyrosine kinase receptor (Homo sapiens) (UniProt Q9UM73). The following applies: at 0.1 µM.
Assay [7] shares this target. The following applies: at 1 µM.
Assay [8] addresses Tyrosine-protein kinase ABL2 (Homo sapiens) (UniProt P42684). The conditions noted are these: at 0.1 µM.
The target is the same in assay [9]. The following applies: at 1 µM.
The target of assay [10] is Tyrosine-protein kinase receptor UFO (Homo sapiens) (UniProt P30530). The following applies: at 0.1 µM.
The target is the same in assay [11]. The conditions noted are these: at 1 µM.
Assay [12] addresses Tyrosine-protein kinase Blk (Homo sapiens) (UniProt P51451). The conditions noted are these: at 0.1 µM.
Assay [13] shares this target. The conditions noted are these: at 1 µM.
Assay [14] deals with T1, Cytoplasmic tyrosine-protein kinase BMX (Homo sapiens) (UniProt P51813).
T1 sequence (whole entry): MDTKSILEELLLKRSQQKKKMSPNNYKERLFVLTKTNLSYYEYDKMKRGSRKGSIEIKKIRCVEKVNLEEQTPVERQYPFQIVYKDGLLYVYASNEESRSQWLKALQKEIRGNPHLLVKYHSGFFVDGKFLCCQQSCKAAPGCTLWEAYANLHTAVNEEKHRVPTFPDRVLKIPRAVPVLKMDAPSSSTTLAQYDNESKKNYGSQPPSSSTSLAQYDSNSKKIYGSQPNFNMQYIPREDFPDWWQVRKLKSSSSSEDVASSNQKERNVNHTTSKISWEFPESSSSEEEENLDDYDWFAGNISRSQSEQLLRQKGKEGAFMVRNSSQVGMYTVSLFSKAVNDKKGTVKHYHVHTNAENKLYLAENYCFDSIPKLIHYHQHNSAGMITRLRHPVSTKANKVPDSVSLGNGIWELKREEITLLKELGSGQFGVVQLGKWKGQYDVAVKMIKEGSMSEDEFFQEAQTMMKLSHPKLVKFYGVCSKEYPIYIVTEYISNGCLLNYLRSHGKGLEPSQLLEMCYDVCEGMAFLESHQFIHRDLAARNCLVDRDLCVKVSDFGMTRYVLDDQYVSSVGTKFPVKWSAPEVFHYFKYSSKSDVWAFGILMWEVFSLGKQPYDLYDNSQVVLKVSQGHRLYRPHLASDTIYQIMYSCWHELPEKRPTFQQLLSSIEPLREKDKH
The conditions noted are these: at 0.1 µM.

Assay [15] has as its target T1, Cytoplasmic tyrosine-protein kinase BMX (Homo sapiens). The following applies: at 1 µM.
For assay [16], the target named is Protein-tyrosine kinase 6 (Homo sapiens) (UniProt Q13882). The conditions noted are these: at 0.1 µM.
Assay [17] shares this target. The conditions noted are these: at 1 µM.
For assay [18], the target named is Tyrosine-protein kinase BTK (Homo sapiens) (UniProt Q06187). The following applies: at 0.1 µM.
For assay [19] the target is unchanged. The following applies: at 1 µM.
For assay [20], the target named is Tyrosine-protein kinase CSK (Homo sapiens) (UniProt P41240). The conditions noted are these: at 0.1 µM.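 Also: value given is the averaged percent inhibition of CSK kinase activity, from the GSK PKIS kinase inhibitor set screening panel.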

Tyrosine-protein kinase receptor UFO (Homo sapiens), sequence (P30530 whole entry): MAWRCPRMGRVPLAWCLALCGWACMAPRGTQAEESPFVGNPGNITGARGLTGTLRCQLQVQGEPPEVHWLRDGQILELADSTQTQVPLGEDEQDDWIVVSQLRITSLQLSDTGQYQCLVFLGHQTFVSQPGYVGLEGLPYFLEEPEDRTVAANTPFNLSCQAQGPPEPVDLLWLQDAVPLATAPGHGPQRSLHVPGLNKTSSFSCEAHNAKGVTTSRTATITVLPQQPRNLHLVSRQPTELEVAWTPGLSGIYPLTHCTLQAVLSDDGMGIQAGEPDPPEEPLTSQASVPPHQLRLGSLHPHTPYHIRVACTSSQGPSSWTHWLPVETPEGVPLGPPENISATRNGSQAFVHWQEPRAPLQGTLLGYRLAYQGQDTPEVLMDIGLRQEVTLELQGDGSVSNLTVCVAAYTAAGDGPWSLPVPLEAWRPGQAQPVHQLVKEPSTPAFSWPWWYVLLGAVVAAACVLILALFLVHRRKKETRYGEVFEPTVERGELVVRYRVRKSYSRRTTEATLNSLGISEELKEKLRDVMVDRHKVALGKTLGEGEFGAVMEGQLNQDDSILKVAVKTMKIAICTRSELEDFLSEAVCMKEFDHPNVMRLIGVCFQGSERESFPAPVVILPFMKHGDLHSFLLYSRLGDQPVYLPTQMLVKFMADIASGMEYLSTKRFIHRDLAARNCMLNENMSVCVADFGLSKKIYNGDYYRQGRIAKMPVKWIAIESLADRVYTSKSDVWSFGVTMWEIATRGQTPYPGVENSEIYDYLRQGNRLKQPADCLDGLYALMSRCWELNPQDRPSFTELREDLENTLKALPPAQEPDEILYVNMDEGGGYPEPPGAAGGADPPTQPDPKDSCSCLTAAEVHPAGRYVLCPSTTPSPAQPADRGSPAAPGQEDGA
Tyrosine-protein kinase BTK (Homo sapiens), sequence (Q06187 whole entry): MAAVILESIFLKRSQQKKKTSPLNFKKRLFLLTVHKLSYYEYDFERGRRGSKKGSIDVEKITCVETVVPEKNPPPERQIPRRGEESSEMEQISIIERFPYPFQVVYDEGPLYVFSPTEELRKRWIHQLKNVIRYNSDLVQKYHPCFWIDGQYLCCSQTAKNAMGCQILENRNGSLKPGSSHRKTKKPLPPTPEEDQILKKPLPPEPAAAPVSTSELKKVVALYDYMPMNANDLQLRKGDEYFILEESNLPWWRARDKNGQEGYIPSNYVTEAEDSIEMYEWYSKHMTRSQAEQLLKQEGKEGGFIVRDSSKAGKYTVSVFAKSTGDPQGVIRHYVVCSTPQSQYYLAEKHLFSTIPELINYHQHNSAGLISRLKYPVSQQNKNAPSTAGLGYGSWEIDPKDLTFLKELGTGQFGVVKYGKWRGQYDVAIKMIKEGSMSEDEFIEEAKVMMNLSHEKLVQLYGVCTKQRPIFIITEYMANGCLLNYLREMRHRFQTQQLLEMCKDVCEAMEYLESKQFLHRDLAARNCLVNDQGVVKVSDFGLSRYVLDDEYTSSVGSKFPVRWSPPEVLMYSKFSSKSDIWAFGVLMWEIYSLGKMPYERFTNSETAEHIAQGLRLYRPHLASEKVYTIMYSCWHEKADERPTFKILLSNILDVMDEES
Tyrosine-protein kinase ABL2 (Homo sapiens), sequence (P42684 whole entry): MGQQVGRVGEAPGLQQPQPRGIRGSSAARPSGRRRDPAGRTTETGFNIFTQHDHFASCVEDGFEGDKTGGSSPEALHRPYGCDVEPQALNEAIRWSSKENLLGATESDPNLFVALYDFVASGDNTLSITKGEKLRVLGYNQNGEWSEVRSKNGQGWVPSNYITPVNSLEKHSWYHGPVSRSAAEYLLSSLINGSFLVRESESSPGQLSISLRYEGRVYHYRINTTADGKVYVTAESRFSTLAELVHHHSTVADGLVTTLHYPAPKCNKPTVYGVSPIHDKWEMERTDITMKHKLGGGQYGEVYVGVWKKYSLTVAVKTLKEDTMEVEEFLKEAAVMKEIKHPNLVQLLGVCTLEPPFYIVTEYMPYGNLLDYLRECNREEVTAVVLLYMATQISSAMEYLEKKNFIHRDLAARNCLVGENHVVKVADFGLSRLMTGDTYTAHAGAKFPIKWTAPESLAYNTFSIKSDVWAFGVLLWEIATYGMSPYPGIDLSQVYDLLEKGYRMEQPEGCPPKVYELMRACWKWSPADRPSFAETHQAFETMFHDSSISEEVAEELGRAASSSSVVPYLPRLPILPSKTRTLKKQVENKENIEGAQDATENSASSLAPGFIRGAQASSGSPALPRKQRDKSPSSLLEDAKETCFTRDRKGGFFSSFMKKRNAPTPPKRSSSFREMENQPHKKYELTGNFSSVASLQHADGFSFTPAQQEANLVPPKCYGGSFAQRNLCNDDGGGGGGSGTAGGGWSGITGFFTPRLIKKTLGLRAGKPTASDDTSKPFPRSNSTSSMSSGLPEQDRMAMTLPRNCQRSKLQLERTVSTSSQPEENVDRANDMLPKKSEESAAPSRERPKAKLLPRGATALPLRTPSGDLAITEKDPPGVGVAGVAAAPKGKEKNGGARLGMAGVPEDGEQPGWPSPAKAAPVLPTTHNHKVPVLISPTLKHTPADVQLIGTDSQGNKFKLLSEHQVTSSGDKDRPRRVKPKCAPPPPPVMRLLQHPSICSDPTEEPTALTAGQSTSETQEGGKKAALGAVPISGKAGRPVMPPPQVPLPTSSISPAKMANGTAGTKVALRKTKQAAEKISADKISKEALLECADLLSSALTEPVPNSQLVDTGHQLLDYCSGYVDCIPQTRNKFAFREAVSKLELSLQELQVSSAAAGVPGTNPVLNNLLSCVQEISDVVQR
Protein-tyrosine kinase 6 (Homo sapiens), sequence (Q13882 whole entry, looked up): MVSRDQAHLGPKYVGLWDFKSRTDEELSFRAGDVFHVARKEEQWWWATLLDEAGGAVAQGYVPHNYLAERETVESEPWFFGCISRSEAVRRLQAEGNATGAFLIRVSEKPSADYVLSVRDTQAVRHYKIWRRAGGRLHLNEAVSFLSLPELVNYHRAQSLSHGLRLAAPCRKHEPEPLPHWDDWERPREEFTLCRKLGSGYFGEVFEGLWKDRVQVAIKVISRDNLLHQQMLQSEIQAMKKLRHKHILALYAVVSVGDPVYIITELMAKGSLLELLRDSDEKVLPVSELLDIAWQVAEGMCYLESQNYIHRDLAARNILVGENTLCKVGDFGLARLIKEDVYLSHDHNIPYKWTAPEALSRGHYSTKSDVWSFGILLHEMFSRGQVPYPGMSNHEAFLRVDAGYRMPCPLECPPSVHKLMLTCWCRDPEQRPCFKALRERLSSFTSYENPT
ALK tyrosine kinase receptor (Homo sapiens), sequence (Q9UM73 19-1620 limits assumed): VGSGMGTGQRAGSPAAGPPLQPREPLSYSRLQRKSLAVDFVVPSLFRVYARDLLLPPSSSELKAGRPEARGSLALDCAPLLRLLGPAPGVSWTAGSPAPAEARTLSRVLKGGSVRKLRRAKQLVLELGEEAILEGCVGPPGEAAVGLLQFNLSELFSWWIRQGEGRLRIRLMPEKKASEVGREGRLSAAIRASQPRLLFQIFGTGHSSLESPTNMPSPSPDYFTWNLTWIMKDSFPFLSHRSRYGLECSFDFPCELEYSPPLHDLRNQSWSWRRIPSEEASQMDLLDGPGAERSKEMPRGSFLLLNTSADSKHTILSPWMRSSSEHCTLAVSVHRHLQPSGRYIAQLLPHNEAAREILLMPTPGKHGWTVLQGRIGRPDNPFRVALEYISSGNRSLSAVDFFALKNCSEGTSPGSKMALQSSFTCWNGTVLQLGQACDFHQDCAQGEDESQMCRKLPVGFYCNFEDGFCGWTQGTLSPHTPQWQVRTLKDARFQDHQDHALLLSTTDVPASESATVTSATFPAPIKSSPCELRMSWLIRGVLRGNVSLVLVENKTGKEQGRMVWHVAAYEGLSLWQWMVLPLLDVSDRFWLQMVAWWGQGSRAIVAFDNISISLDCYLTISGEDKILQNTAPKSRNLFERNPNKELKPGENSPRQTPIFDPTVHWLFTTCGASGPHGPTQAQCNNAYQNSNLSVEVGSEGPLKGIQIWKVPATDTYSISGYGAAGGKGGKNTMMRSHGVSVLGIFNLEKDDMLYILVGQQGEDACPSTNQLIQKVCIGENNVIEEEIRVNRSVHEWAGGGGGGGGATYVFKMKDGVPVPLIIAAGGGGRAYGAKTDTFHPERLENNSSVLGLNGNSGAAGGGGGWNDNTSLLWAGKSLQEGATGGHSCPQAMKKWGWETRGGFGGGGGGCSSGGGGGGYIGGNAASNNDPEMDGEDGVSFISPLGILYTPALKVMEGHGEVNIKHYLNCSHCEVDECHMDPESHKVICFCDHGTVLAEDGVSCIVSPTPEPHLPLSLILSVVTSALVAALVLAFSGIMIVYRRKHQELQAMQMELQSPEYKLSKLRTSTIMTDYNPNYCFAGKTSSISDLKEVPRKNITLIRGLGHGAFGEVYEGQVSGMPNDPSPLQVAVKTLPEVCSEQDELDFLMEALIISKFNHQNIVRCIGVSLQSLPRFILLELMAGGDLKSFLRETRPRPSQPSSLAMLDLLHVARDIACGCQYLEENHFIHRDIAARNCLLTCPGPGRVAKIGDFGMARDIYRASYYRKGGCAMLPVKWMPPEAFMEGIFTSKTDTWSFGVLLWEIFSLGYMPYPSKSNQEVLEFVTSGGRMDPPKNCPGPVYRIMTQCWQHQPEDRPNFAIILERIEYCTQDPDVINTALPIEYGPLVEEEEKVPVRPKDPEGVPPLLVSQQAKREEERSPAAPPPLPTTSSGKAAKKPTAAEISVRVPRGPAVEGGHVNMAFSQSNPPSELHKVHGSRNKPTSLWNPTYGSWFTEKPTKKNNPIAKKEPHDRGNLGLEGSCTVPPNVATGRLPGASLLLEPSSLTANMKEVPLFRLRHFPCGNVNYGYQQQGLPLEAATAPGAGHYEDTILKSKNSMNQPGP

Turning to `O=C(Nc1n[nH]c2cc(-c3ccc(F)cc3)ccc12)C1CC1`, the inhibition in assay [1] turned out to be 69.4%; in assay [2], 10.8%; in [3], 40.1%; in [4], 5.81%; in [5], 40.4%; in assay [6], 1.12%. Moreover, the inhibition in assay [7] is 2.06%; in [8], 3.46%; in assay [9] it was 12.3%; in assay [10], -5.44%; in assay [11] it was -2.92%; in assay [12] it was 1.55%. The inhibition in assay [13] was 7.03%; in assay [14] it was 0.57%; in assay [15], 5.89%; in [16], 3.22%; in [17], 2.76%; in assay [18], -1.4%. The values for the inhibition in [19] and in assay [20] were -0.88% and 3.39%, respectively.

Turning to `COc1ccc2c(-c3ccnc(Nc4cccc(OC(F)(F)F)c4)n3)cnn2n1`, the inhibition came to 6.33% in assay [1]; 4.09% in assay [2]; 8.45% in assay [3]; 4.8% in assay [4]; 17% in [5]; 2.4% in assay [6]. The inhibition in assay [7] is 5.73%; in [8], 4.05%; in [9], 19.1%; in assay [10] it was -4.17%; in assay [11] it was -4.65%; in [12], 3.16%. Further, the inhibition came out at 4.41% in assay [13]; 0.75% in assay [14]; 8.05% in assay [15]; 7.26% in assay [16]; 7.21% in [17]; 1.66% in [18]. Further, the inhibition in assay [19] is 2.02%; in assay [20] it was 8.18%.

With `CC(=O)Nc1cccc(C#Cc2cncnc2Nc2ccc(OCc3cccc(F)c3)c(Cl)c2)c1`, the inhibition in [1] was 1.79%; in assay [2] it was 0.83%; in assay [3] it was 3.28%; in assay [4] it was 4.43%; in assay [5], 8.55%; in [6] it was 1.96%. Further, the inhibition in assay [7] came out at 6.45%; in assay [8], 2.39%; in [9], 5.22%; in [10] it was 1.64%; in assay [11], 1.6%; in assay [12] it was 2.4%. The inhibition in assay [13] was determined as 1.37%; in assay [14] it was 0.73%; in [15] it was 4.15%; in [16] it was 1.35%; in [17], 1.55%; in assay [18], 2.74%. In addition, the inhibition amounted to 5.12% in [19] and 5.08% in assay [20].

Turning to `CCCN1CCC(c2ccc(Nc3nc(Nc4cc(F)ccc4C(N)=O)c4cc[nH]c4n3)c(OC)c2)CC1`, the inhibition in [1] is 19.1%; in assay [2], 3.53%; in [3], 8.34%; in assay [4], 1.86%; in assay [5], 8.95%; in [6], 97.5%. The inhibition was 86.6% in assay [7]; 2.8% in assay [8]; 5.54% in assay [9]; 17.1% in assay [10]; 66% in [11]; 3.5% in assay [12]. In addition, the inhibition in [13] was 8.52%; in [14], 3.68%; in [15], 6.36%; in assay [16], 13.5%; in [17], 64.8%; in [18], -1.53%. Moreover, the inhibition in assay [19] is -1.71%; in [20], 1.38%.

Consider `Nc1nc(-c2ccc(F)cc2)c(-c2ccc3ncccc3n2)s1`, for which the inhibition is 6.49% in [1]; 9.13% in assay [2]; 26.9% in assay [3]; 9.42% in assay [4]; 27.8% in [5]; 3.27% in assay [6]. In addition, the inhibition in assay [7] is 5.68%; in [8], 6.71%; in assay [9] it was 20.1%; in assay [10], -5.15%; in assay [11], -3.07%; in [12] it was 4.2%. Also, the inhibition is 12.1% in assay [13]; -2.65% in assay [14]; 6.23% in assay [15]; 7.59% in assay [16]; 20.6% in assay [17]; 0.27% in [18]. The inhibition came to 0.99% in assay [19] and 5.94% in [20].

Regarding `CCc1nn2ncccc2c1-c1ccnc(NC2CC2)n1`, the inhibition in [1] amounted to 1.06%; in assay [2], 1.02%; in [3], 4.43%; in assay [4], 5.52%; in [5], 6.81%; in [6], 1.99%. Moreover, the inhibition in [7] is 5.07%; in assay [8], 2.35%; in assay [9] it was 5.86%; in assay [10], -2.55%; in [11], -2.77%; in assay [12] it was 1.77%. Besides, the inhibition is 3.32% in assay [13]; 3.6% in assay [14]; 5.18% in assay [15]; -0.52% in assay [16]; 1.65% in [17]; 0.24% in assay [18]. Moreover, the inhibition amounted to 0.76% in assay [19] and 0.85% in assay [20].
